Experimental data from PubChem BioAssay AID686978 (National Center for Advancing Translational Sciences (NCATS), 2013).
Out of some 420,000 compounds screened, about 64,000 (15%) were called active. Not shown: some 27% with an inconclusive outcome. A selection follows. Values without a mark were called inactive. Calls come from the whole dose curve; as a rule, active = well fitted inhibition curve with a large enough effect; inconclusive = small, poorly fitted or top-dose-only effect; inactive = flat fitted curve, though single readings scatter.

Experiment: qHTS for Inhibitors of human tyrosyl-DNA phosphodiesterase 1 (TDP1): qHTS in cells in absence of CPT; note: nearly all actives have a fitted effect of over 55% in size
Details: DT40 Tdp1-/- hTDP1 cells, no CPT, ATP luminescence, 48 h; activity change, negative = growth inhibition: at 46.2 µM (top of the series)
In short: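 Camptothecin absent (DMSO only). Human TDP1-complemented DT40 knockout cells, 400 cells/well, 37 °C for minimum 48 hr; ATP measured via CellTiter-Glo, 30 min dark incubation, luminescence.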
% is set by controls: 0 for no effect and ±100 for the full control effect; potency is the fitted concentration of half-maximal effect.

| SMILES | activity change, negative = growth inhibition | Potency |
| --- | --- | --- |
| C/C=C(\C)C(=O)N1CC2(CC(c3cccc(NC(=O)CCCCC)c3)=NO2)C[C@@H]1C(N)=O (stereo not given in full) | -6.33% | – |
| COCCNc1nc(N)c([N+](=O)[O-])c(NCCO)n1 | -9.94% | – |
| CN(C(=O)CSc1nnnn1-c1ccccc1)C1CCCCC1 | 0.578% | – |
| CC(=O)N1CCN(CC(C)(C)NS(=O)(=O)c2ccc(C)cc2)CC1 | 17.7% | – |
| COc1ccc(C(=O)Nc2ccnn2C2CCN(Cc3ccncc3)CC2)cc1 | -9.39% | – |
| CCN(CC)C(=O)CSc1nc2ccccc2n1CC(=O)N1CCN(c2ccccc2OC)CC1 | -28% | – |
| O=C(OCc1cc2ccccc2[nH]c1=O)c1cccnc1 | -6.84% | – |
| Cc1ccc(NC(=O)CSc2nnc3[nH]c(=O)cc(C)n23)cc1Cl | 2.16% | – |
| COC(=O)CCCC1=CC2=CC(=O)C(C)(OC(=O)c3cccs3)C(=O)C2=CN1c1cccc(C#N)c1 (stereo not given) | -14% | – |
| CCC1=NN(C(=O)Cc2ccc([N+](=O)[O-])cc2)C(O)(c2ccc(Br)cc2)C1 (stereo not given) | -5.88% | – |
| Cc1cccc(Nc2ccccc2C(=O)NCc2ccco2)c1C | – | 20.6 µM (active) |
| O=C(COC(=O)COc1ccccc1F)Nc1cccc(S(=O)(=O)N2CCCCC2)c1 | -1.15% | – |
| Cc1cnc(CN(C)C(=O)C2CCC(=O)N(CCc3cccc(F)c3)C2)[nH]1 (stereo not given) | 22.2% | – |
| COc1ccc(NC(=O)c2c(SC)nsc2SC)cc1 | -15.8% | – |
| O=C(Cn1cc2c(n1)CCCCC2)NCCN1CCOCC1 | 4.76% | – |
| Cc1cc(C)c(NC(=O)CN2CCOCCOCCOCCOCC2)c(C)c1 | -14.6% | – |
| O=C(CN1C(=O)COc2ccccc21)Nc1ccc(F)cc1 | -26.2% | – |
| COCC1CCCN(Cc2ccc3c(c2)CN(C(=O)c2ccnn2C)CCO3)C1 (stereo not given) | -5.47% | – |
| CC(C)(C)c1ccc(/C=C/C(=O)NCCCn2ccnc2)cc1 | – | 16.4 µM (active) |
| N#Cc1cccc(CN2CCC(=O)N(CCO)CC2)c1 | -6.69% | – |
| Oc1ccc(N=Cc2sc3ccccc3c2Cl)cc1 | – | 10.3 µM (active) |
| O=C(CSc1ccc(-c2ccco2)nn1)NCc1ccc2c(c1)OCO2 | -1.47% | – |
| CCOC(=O)NNC(=O)c1ccc(Cl)cc1 | -8.72% | – |
| CCC(=O)N1CCCc2ccccc21 | 3.1% | – |
| CC(C)NC(=O)CCCn1c(=S)[nH]c2cc3c(cc2c1=O)OCO3 | -20.5% | – |
| CN(c1ccccc1)S(=O)(=O)c1ccc(Cl)c(C(=O)OCC(=O)N2CCOCC2)c1 | 10.2% | – |
| COC(=O)C(C)Sc1ccc2nnc(-c3cccc(F)c3)n2n1 (stereo not given) | -17.7% | – |

| SMILES | activity change, negative = growth inhibition | Potency |
| --- | --- | --- |
| COc1ccc(CCN(C)CCN2C(=O)c3ccccc3C2=O)cc1OC | -23.2% | – |
| CCCNC(=O)C1CC(=O)N(c2ccc(OCC(=O)Nc3cccc(C)c3C)cc2)C1 (stereo not given) | -22% | – |
| Cc1ccc(CNC(=O)CCN2C(=O)[C@@H]3Cc4ccccc4CN3C2=O)cc1 | 2.46% | – |
| O=C(OCC(=O)N1CCN(C(=O)c2ccco2)CC1)c1cccc(O)c1 | 3.71% | – |
| CCOc1ccc(S(=O)(=O)N2CCN=C2Cc2ccccc2)cc1C | -25.1% | – |
| CC1(C)CC2CC(C)(CN2c2ncnc3ccc(Br)cc23)C1 (stereo not given) | – | 3.26 µM (active) |
| O=C(NC(Cc1c[nH]c2ccccc12)C(=O)O)/C(=C/c1ccco1)NC(=O)c1ccccc1 (stereo not given) | -0.131% | – |
| CN(C)c1ccc(C=NCCc2ccc(S(N)(=O)=O)cc2)cc1 | 2.16% | – |
| COc1ccc(NC(=S)Nc2ccc(S(N)(=O)=O)cc2)c(C)c1 | -13.9% | – |
| Cc1cc(/C=N/Nc2ccc([N+](=O)[O-])cn2)c(C)n1-c1cccc(C(=O)O)c1 | 13.9% | – |
| O=C(Nc1ccc(Cl)cc1)c1csc([C@@H]2O[C@H](CO)[C@H](O)[C@H](O)[C@H]2O)n1 | -0.432% | – |
| CC(=O)NN=C(C)c1ccc(NC(=O)C2CC2)cc1 | -85.3% | – |
| CSCCC(NS(=O)(=O)c1ccc(C)cc1)C(=O)NCCc1c[nH]c2ccccc12 (stereo not given) | -29.1% | – |
| COC(=O)Cc1ccc(NC(=S)NCc2ccco2)cc1 | -22.3% | – |
| CCc1noc(C)c1C(=O)NNC(=O)c1ccc(F)cc1 | 1.49% | – |
| COc1ccccc1/C=C/C(=O)NC(=S)N1CCOCC1 | -12.6% | – |
| Cc1ccc(CC2CC(=O)N(c3nc(C)cc(C)n3)C2=O)cc1 (stereo not given) | -14.1% | – |
| O=C(COC(=O)/C=C/c1ccc(Br)o1)Nc1cccc(S(=O)(=O)N2CCOCC2)c1 | 9.84% | – |
| O=C(NC(=S)Nc1ccccc1N1CCCCC1)c1ccc(F)cc1 | -6.59% | – |
| CCOc1ccc(-n2c(O)c(/C=N/c3ccnn3Cc3ccncc3)c3ccccc3c2=O)cc1 | 3.46% | – |
| COc1cc(/C=C/C(=O)OCC(=O)NCCCc2ccccc2)ccc1O | -15.4% | – |
| CCN(CC)C(=O)C1=C(C)N(Cc2ccc(C(C)(C)C)cc2)C(=O)C(CC(=O)NCc2cccc3ccccc23)C1 (stereo not given) | – | 16.4 µM (active) |
| O=C(/C=C/c1ccc(F)cc1)Nc1cccc(S(=O)(=O)Nc2cccc(C(F)(F)F)c2)c1 | – | 8.2 µM (active) |
| Cc1ccc2c(c1)N(C(=O)Nc1ccc(Br)cc1F)CCO2 | -14.3% | – |
| O=S(=O)(NCCc1ccccn1)c1cc(Cl)cc(Cl)c1O | 12.2% | – |
| O=C(Cn1c(-c2cncs2)nc2ccccc21)NC1CCCC1 | -9.17% | – |
| COc1ccc(Nc2nc(N)nc(CSC(=S)N3CCC(C)CC3)n2)cc1 | -11.9% | – |

| SMILES | activity change, negative = growth inhibition | Potency |
| --- | --- | --- |
| COc1ccc(-c2csc(NC(=O)CCCc3cccs3)n2)cc1 | -3.64% | – |
| Cc1cccc(NC(=O)C(C)N2C(=O)C3C4CC(C(Br)C4Br)C3C2=O)c1 (stereo not given) | 1.71% | – |
| Nn1c(SCC(=O)Nc2nccs2)nncc1=O | -5.81% | – |
| COc1cc(/C=N/NC(=O)c2ccc(N3CCCC3=O)cc2)ccc1O | – | 16.4 µM (active) |
| CCCN(CC(=O)Nc1ccccc1C)C(=O)c1ccc2[nH]c3c(c2c1)CC(C)CC3 (stereo not given) | – | 20.6 µM (active) |
| O=S(=O)(Cc1nnnn1-c1ccc(Br)cc1)c1ccc(F)cc1 | -15.1% | – |
| c1csc(-c2cn3c(n2)SCC3)c1 | -23.2% | – |
| Fc1ccccc1/C=N/n1c(-c2cccnc2)n[nH]c1=S | -23.5% | – |
| Cc1cc(C)nc(SCC(=O)c2ccc(Cl)cc2)n1 | -20.5% | – |
| Cn1c(=O)c(CCc2ccccc2)nc2cnc(Nc3ccccc3)nc21 | 14.5% | – |
| O=C(O)CN(Cc1ccco1)S(=O)(=O)c1ccccc1 | -1.89% | – |
| Brc1ccccc1C1N=C(c2ccccc2)NO1 (stereo not given) | -17.2% | – |
| O=[N+]([O-])c1ccc(O)c(/C=N/Nc2ccccc2[N+](=O)[O-])c1 | – | 18.4 µM (active) |
| CCCCC/C=C\CC1OC1CCCCCCCC(=O)O (stereo not given) | -12.2% [at 0.628 µM] | – |
| COc1ccc(C(=O)O)cc1S(=O)(=O)NCc1cccnc1 | 14% | – |
| OC1CSc2nc3ccccc3n2C1 (stereo not given) | 4.08% | – |
| O=C1[C@H]2[C@@H](c3ccc(F)cc3)N3C(=O)N(c4ccc(C(F)(F)F)cc4)C(=O)[C@@]3(Cc3ccccc3)[C@H]2C(=O)N1C1CCCCC1 | – | 11.6 µM (active) |
| CCCn1c2ccccc2c2cnn(CC(=O)NCC3CCN(Cc4ccc(C)cc4)CC3)c(=O)c21 | – | 10.3 µM (active) |
| CCCCc1ccc(NC(=S)N2CCCC(CO)C2)cc1 (stereo not given) | -12.3% | – |
| COc1ccc(CC(=O)NC(C)CCc2ccccc2)cc1 (stereo not given) | -14.4% | – |
| CCN(CC)c1nc(-c2ccccc2)cc(C(F)(F)F)c1C#N | -7.9% | – |
| CC(=O)c1ccc(-n2nnnc2SCC(=O)N2CCN(C(=O)c3ccco3)CC2)cc1 | -25.4% | – |
| Cc1ccc(S(=O)(=O)C2(S(=O)(=O)c3ccc(C)cc3)CCCC2)cc1 | – | 6.51 µM (active) |
| COc1ccc(NC(=S)N2N=CCC2c2ccccc2)cc1 (stereo not given) | 6.67% | – |
| COc1ccc(C2=CC(c3cccc(OC)c3)n3nnnc3N2)cc1 (stereo not given) | – | 29.1 µM (active) |
| Cc1cc(NC(=O)CCC(=O)N(CC(=O)NCC2CCCO2)c2ccccc2C)no1 (stereo not given) | 1.54% | – |
| CCc1cccc(C)c1NC(=O)COC(=O)Cc1ccsc1 | -18.7% | – |

| SMILES | activity change, negative = growth inhibition | Potency |
| --- | --- | --- |
| CCOc1ccc2[nH]c(=O)c(CN(Cc3nnnn3CCc3ccccc3)CC3CCCO3)cc2c1 (stereo not given) | – | 14.6 µM (active) |
| COC(=O)[C@@H]1CC2=CC(=O)CC[C@]2(C)[C@@]23O[C@@H]2C[C@@]2(C)[C@@H](CC[C@@]24CCC(=O)O4)[C@H]13 | -25.3% | – |
| CC(C)n1c(SCC(=O)Nc2ccccc2N2CCCCC2)nc2c1c(=O)n(C)c(=O)n2C | – | 23.1 µM (active) |
| Cc1ccc(S(=O)(=O)N2CC[C@H]3[C@@H](C2)C(=O)C[C@@H](c2ccccc2)N3S(=O)(=O)c2ccc(C)cc2)cc1 | -10.3% | – |
| Cn1c(=O)n(Cc2c(F)cccc2Cl)c(=O)c2c1nc1n2CCN1c1ccc(F)cc1 | 1.01% | – |
| COc1ccc(CNC(=O)C2CCN(S(=O)(=O)N3CCOCC3)CC2)cc1 | -3.42% | – |
| COC(=O)c1ccc(NC(=O)CSc2nc(N)c(NC(=O)c3ccc(Br)o3)c(=O)[nH]2)cc1 | 3.08% | – |
| CSc1ccc(/C=N/NC(=O)c2cccc(Cl)c2)cc1 | 6.76% | – |
| NC(=O)C1=C[C@H](c2csc3ccccc23)C[C@H](OCc2ccc(CO)cc2)O1 | – | 20.6 µM (active) |
| COc1ccc(/C=N/NS(=O)(=O)c2ccc(NC(C)=O)cc2)cc1 | 2.6% | – |
| O=C(COC(=O)Cn1cnc2ccccc2c1=O)NCc1ccccc1Cl | 2.41% | – |
| CCSc1ncc(Cl)c(C(=O)Nc2cc(C)ccc2C)n1 | – | inactive |
| Cc1ccc(CN2CCCn3nc(C(=O)NCc4ccccc4Cl)cc3C2=O)cc1 | – | 25.9 µM (active) |
| O=C(C[n+]1cc(-c2ccc(Cl)c(Cl)c2)n2c1CCC2)c1cccs1 | – | 18.4 µM (active) |
| O=C(CCNS(=O)(=O)c1ccc(Br)s1)NCc1ccccc1Cl | -6.47% | – |
| Cn1nnnc1SCc1cc(=O)[nH]c2ccccc12 | -28.9% | – |
| CSc1ccccc1NC(=O)COC(=O)CCCOc1ccc(C)cc1 | -4.28% | – |
| CCN(CC)C(=O)Cn1cc(S(=O)(=O)CC(=O)NCc2ccc3c(c2)OCO3)c2ccccc21 | -2.15% | – |
| Cc1c(C)c2c(OCC(=O)N[C@@H](C(=O)O)c3ccccc3)cc3c(c2oc1=O)CCC(C)(C)O3 | -5.21% | – |
| CCc1ccccc1NC(=O)CSc1nnc(CCNC(=O)OC(C)(C)C)o1 | -14.5% | – |
| Cc1ccc(C(=O)Oc2ccc(C(=S)N3CCOCC3)cc2)cc1 | -1.68% | – |
| Oc1ccc(-c2cccc(-c3ccc(O)cc3)c2)cc1 | 6.67% | – |
| N#CCCN(CCC#N)c1nnc(-c2ccccc2)s1 | -4.74% | – |
| CCCc1nnc(SCC(=O)N2C(C)CCCC2C)n1CC (stereo not given) | -0.484% | – |
